# Most compounds without a hit are left out; they make up all but 7.3% or so of the library.
# uPA generation: qHTS for Inhibitors of Cell Surface uPA Generation; 330,000 tested, 0.31% active; Potency, µM (top dose mostly 38.3 µM), for the others: at the highest dose activity change, negative = inhibition, hits mostly inhibitors; cell surface uPA generation assay, qHTS; active = well fitted inhibition curve with a large enough effect; inconclusive = small, poorly fitted or top-dose-only effect; inactive = no such curve, though single readings can be large or run the other way; tested in mouse RAW 264.7 cells; also: % is scaled to controls: 0 for no effect and ±100 for the full control effect; nearly all actives have a fitted effect of over 55% in size
# SMN2 splice enh: qHTS Assay for Enhancers of SMN2 Splice Variant Expression; HEK293 SMN2-luciferase splicing reporter, luminescence, 30-36 h; Potency, µM (top dose mostly 46.1 µM), for inactives: at the top dose activity change, positive = activation, usual class: activators; 210,000 tested, 2.8% active; also: % of control where 0% means no effect; nearly all actives have a fitted effect of over 55% in size
#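 qHTS luciferase splicing reporter: luminescence rises when SMN2 exon 7 is included in transfected HEK293 cells. Compound exposure lasted 30-36 h at 37C, with 4.5 mM final sodium butyrate as control, followed by a ONE-Glo read.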
# FLuc counter: qHTS profiling assay for firefly luciferase inhibitor/activator using purifed enzyme and Km concentrations of substrates (counterscreen for miR-21 project); purified FLuc, Km substrates, luminescence inhibition; Potency, µM (highest dose often 57.5 µM), inactives show at the top dose activity change, negative = inhibition, usual class: inhibitors; 360,000 tested, 6.9% active; AID 588342, 2011;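 also: plate controls were vehicle for no effect and reference inhibitor for full effect; nearly all actives have a fitted effect of over 55% in size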
# Target sequence (P08659 whole entry, looked up): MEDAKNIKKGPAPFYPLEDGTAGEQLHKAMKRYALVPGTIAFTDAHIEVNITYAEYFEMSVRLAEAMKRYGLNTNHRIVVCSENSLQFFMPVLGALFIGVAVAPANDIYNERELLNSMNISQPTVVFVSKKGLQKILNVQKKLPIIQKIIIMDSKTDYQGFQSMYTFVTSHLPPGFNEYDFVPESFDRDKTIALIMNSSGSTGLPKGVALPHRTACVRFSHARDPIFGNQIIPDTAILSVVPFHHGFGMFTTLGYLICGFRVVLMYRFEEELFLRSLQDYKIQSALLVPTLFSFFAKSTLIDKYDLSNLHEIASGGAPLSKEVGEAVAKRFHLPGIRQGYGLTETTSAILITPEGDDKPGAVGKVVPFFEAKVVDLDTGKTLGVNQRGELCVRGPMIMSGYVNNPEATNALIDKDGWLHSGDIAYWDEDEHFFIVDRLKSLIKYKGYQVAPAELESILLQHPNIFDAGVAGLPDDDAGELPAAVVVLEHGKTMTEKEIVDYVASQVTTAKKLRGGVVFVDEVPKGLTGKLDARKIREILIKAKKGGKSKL
#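 Biochemical qHTS of compounds, final roughly 60 µM downward over six points, against 10 nM purified firefly luciferase using Km concentrations of substrates (10 uM D-luciferin, 10 uM ATP) in Tris acetate pH 7.5 buffer; luminescence output.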
# ELG1 genotoxic: qHTS screen for small molecules that induce genotoxicity in human embryonic kidney (HEK293T) cells expressing luciferase-tagged ELG1. HEK293T ELG1-luciferase reporter, luminescence, 16 h. Potency, µM (series often up to 46 µM), for inactives: at the highest dose activity change, positive = activation, most hits filed as activators. 330,000 tested, 1.3% active; also: % of control where 0% means no effect; nearly all actives have a fitted effect of over 60% in size
#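 Quantitative HTS format in 1536-well plates. HEK293T ELG1-luciferase reporter cells receive test compound and are incubated 16 hr at 37 °C, 5% CO2; ONE-Glo added, 30 min room temperature, then luminescence read.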
# NPC1 promoter act: qHTS Assay for NPC1 Promoter Activators; Huh7 NPC1 promoter luciferase reporter, 24 h; Potency, µM (series often up to 9.22 µM), for the others: at the top dose activation, actives largely listed as activators; 320,000 tested, 2.4% active; also: % of control where 0% means no effect; nearly all actives have a fitted effect of over 60% in size
#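 Stable NPC1-promoter luciferase Huh7 line; cpd (DMSO) 24 h, 37 °C, 5% CO2; Amplite luciferase reagent 10 min RT; luminescence readout. qHTS format.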
# Rab9 prom act: qHTS Assay for Rab9 Promoter Activators; Huh7 Rab9 promoter-luciferase reporter, luminescence, 24 h; Potency, µM (titrated, usually from 9.22 µM), for inactives: at the highest dose activation, negative = inhibition, actives largely listed as activators; 320,000 tested, 2.8% active; AID 485297, 2010; also: % of control where 0% means no effect; nearly all actives have a fitted effect of over 60% in size
#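 Luminescence read-out: Huh7 cells stably expressing Rab9-luciferase, treated 24 h with compound at 37 °C, then lysed with luciferase reagent for 10 min at ambient before reading.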
# Active calls of the source: *; ? = inconclusive; nt = no result shown; [ ] = dose if it differs, or a comment. Unless noted, calls follow the shape of the dose curve; as a rule, active = well fitted curve in the direction sought with a large enough effect; inconclusive = small, poorly fitted or top-dose-only effect, or another doubt; inactive = no such curve, though single readings can be large; an effect the other way counts as inactive or inconclusive. Potency is read from the fitted curve at half-maximal effect.
SMILES,uPA generation,SMN2 splice enh,FLuc counter,ELG1 genotoxic,NPC1 promoter act,Rab9 prom act
CCC(=O)NCCc1nc2cc(NC(=O)Nc3ccccc3)ccc2n1C,?,nt,5.36µM*,?,1.12µM*,1.58µM*
CN(C)c1ccc(/C=c2\sc3n(c2=O)CCCN=3)cc1,-10.6%,1.58µM*,0.239µM*,?,0.398µM*,0.316µM*
CCCCCCOc1ccc(C2C(=O)N(C3CCCCC3)CC(=O)N2CCCC)cc1 (centres undefined),nt,nt,-1.8%,nt,nt,nt
COc1cc2oc(=O)c3c4c(cc5ccc(c1CCN(C)C)c2c53)OCO4,nt,10.7%,nt,nt,nt,nt
CC(C)(C)C1CCc2c(sc(NC(=O)Cn3nnc(-c4ccccc4Cl)n3)c2C#N)C1 (centres undefined),nt,12.7%,?,nt,nt,nt
CC(C)(C)c1ccc(OCCC(=O)OCC(=O)NCc2ccccc2)cc1,-5.4%,nt,19µM*,5.6%,0.1%,-5.5%
O=C(c1ccc(Cl)c(Cl)c1)c1cnc(Nc2ccccc2)s1,nt,-4.0%,5.5%,2.2%,0.9%,5.7%
O=C(/C=C/c1ccc([N+](=O)[O-])cc1)OCC(=O)c1ccc[nH]1,-15.1%,nt,nt,0.9%,nt,nt
CCCC(=O)Nc1cccc(NC(=O)c2ccc3c(c2)OCCO3)c1,-22.7%,12.6µM*,9.53µM*,?,23.0%,19.2%
COC(=O)c1nc2ccc(N3CCOCC3)cc2c(C)c1C(=O)OC,-16.6%,10µM*,2.39µM*,-2.5%,?,2.82µM*
COC(=O)CSc1nc2ccccc2o1,-2.1%,-9.1%,?,-1.4%,0.0%,-2.0%
COc1cccc(NC(=O)c2c(C(=O)Nc3ccccc3)sc3nc(C)cc(=O)n23)c1,nt,1.2%,3.3%,nt,nt,nt
CNC(=O)COc1ccccc1C(=O)Nc1ccc2c(c1)oc1ccccc12,2.7%,-11.7%,3.79µM*,1.2%,-18.2%,-38.1%
Cc1ccc(-c2nnc(SCC#CCOC(=O)c3cccs3)o2)cc1,-0.4%,6.1%,19µM*,11.7%,18.3%,19.9%
O=C(Nc1ccc(Cl)cc1)OCc1ccccn1,-2.5%,12.6µM*,12µM*,17.7%,2.51µM*,2.24µM*
Cc1cccc(OCC(=O)Nc2ccc3c(C)cc(=O)oc3c2)c1,6.3%,-1.7%,2.1%,8.1%,-0.7%,-3.4%
COc1ccc(Cn2c(C)nnc2-c2cnn(C)c2N)cc1,-0.4%,2.8%,0.4%,11.8%,-0.9%,0.2%
Cc1ccc(-c2cn3c(n2)CCCC3)cc1,-4.1%,-24.9%,-5.8%,0.3%,-11.0%,-6.1%
COc1cccc(/C=N/NC(=O)c2c(C)nc3ccc(Br)cn23)c1O,4.47µM*,-103.4%,?,0.2%,-29.9%,-29.0%
Cc1cc(=O)[nH]c(S/C=C/c2ccccc2)n1,nt,11.2µM*,5.36µM*,20.6µM*,3.55µM*,?
O=C(Nc1nc2ccc([N+](=O)[O-])cc2s1)c1ccco1,nt,3.55µM*,2.13µM*,-10.4%,1.58µM*,0.794µM*
O=C(NNC(=O)c1cccc(C(F)(F)F)c1)c1ccncc1,3.9%,nt,-10.8%,2.1%,0.6%,-3.8%
Cc1ccc(Cl)cc1NC(=O)C1CCCN(S(=O)(=O)c2c(C)noc2/C=C/N(C)C)C1 (centres undefined),nt,-5.8%,-5.9%,nt,nt,nt
Cc1cccc(CNC(=O)CCn2c(=O)c3cccn3c3ccc(F)cc32)c1,nt,nt,-1.1%,nt,nt,nt
N#Cc1nc(-c2cccs2)oc1NCC1CCCO1 (centres undefined),5.9%,16.1%,-14.3%,5.6%,1.1%,-0.9%
SMILES,uPA generation,SMN2 splice enh,FLuc counter,ELG1 genotoxic,NPC1 promoter act,Rab9 prom act
Cc1ccc(OCCSc2nc(N)cc(N)n2)cc1,-5.1%,nt,23.9µM*,?,3.16µM*,1.78µM*
Cc1nc2c(-c3ccccc3)c[nH]n2c(=O)c1Cc1ccccc1,-13.9%,-60.0%,26.9µM*,1.4%,7.9%,?
CCN(C(=O)c1ccco1)c1nnc(-c2ccc(OC)cc2)s1,-6.5%,12.6µM*,0.953µM*,?,?,1.78µM*
Nc1cccc(Oc2ccc3c(c2)C(=O)N(CC2CCCO2)C3=O)c1 (centres undefined),12.7%,nt,23.9µM*,15.0%,1.58µM*,1µM*
O=C(Nc1nc(-c2ccccc2)cs1)NC1CCCCC1,nt,-27.5%,?,23.1µM*,17.3%,20.4%
COC(=O)c1ccc(COc2ccc(C=O)cc2)o1,10.7%,nt,-14.7%,2.0%,2.4%,-3.0%
Cc1ccc(-c2cc(C(=O)NN=C3CCCC3)c3ccccc3n2)cc1,0.7%,-12.2%,4.26µM*,2.6%,-0.1%,-4.3%
COc1ccc(C=Nc2ccc3[nH]ncc3c2)c(O)c1,2.0%,-7.9%,6.75µM*,-7.7%,4.9%,-0.6%
COc1ccc(CCNC(=O)CCc2c(C)nc3c4c(C)cc(C)nc4nn3c2C)cc1OC,nt,-1.1%,-2.0%,nt,nt,nt
Cc1ccc(NC(=O)c2cc(-c3ccc4c(c3)OCO4)on2)cc1,0.8%,-3.3%,-4.8%,17.0%,0.7%,19.5%
COc1ccccc1NC(=O)COC(=O)C1C2CC3OC(=O)C1C3C2 (centres undefined),-10.1%,nt,15.1µM*,-2.8%,0.2%,5.4%
Cc1ccc(C)c(N2CCN(S(=O)(=O)c3ccc(-c4cc(C(F)(F)F)on4)s3)CC2)c1,nt,nt,-4.8%,nt,nt,nt
CCOC(=O)N1CCN(C(=O)CSc2ccc(-c3ccc(OC)c(OC)c3)nn2)CC1,-10.1%,2.1%,16.9µM*,-13.7%,1.5%,5.5%
CCOC(=O)c1nn2c(C(F)(F)F)cc(-c3ccc(C)cc3)nc2c1Cl,nt,5.3%,-5.7%,nt,nt,nt
CSC(=[SH+])N=N/C(=C1/C=CC=CN1)c1ccccn1.[Cu][Br],nt,-53.6%[9.22 µM],nt,nt,nt,nt
O=C(Nc1nc2c(F)cccc2s1)c1ccco1,?,nt,4.78µM*,7.3µM*,1.12µM*,1.12µM*
COc1ccc(-c2cc3nc(CCl)[nH]c(=O)c3s2)cc1,-2.4%,nt,0.12µM*,?,?,?
O=C(Nc1ccc(NC(=O)c2cccs2)cc1)c1ccc2c(c1)OCO2,0.8%,nt,1.9%,?,-8.5%,-9.3%

# Assay outcomes as filed in PubChem BioAssay.
